In PubChem BioAssay (NCI):
Compounds without any hit were thinned out: in the full panel of roughly 83,000, 20% have a hit.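 Assay: single dose, 48 h. Readout: percent growth (0 = no net growth; negative = cell death). Active: <10.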 The source made the active and inactive calls.

Assays:
Assay in all cases: NCI-60 one-dose screen, 48 h (100 = growth as untreated, 0 = no growth, -100 = all killed)
Details in all cases: 10 µM unless noted
NCI-H23 lung = test system: NCI-H23 lung
NCI-H226 lung = test system: NCI-H226 lung
NCI-H322M lung = test system: NCI-H322M lung
HOP-62 NSCLC = test system: HOP-62 NSCLC
NCI-H460 lung = test system: NCI-H460 lung
HOP-92 NSCLC = test system: HOP-92 NSCLC
NCI-H522 lung = test system: NCI-H522 lung
A549/ATCC NSCLC = test system: A549/ATCC NSCLC
786-0 renal = test system: 786-0 renal
COLO 205 colon = test system: COLO 205 colon
DU-145 prostate = test system: DU-145 prostate
MDA-MB-231 breast = test system: MDA-MB-231 breast
RXF 393 renal = test system: RXF 393 renal
SF-268 CNS = test system: SF-268 CNS
SF-539 CNS = test system: SF-539 CNS
UACC-257 melanoma = test system: UACC-257 melanoma
M14 melanoma = test system: M14 melanoma
K-562 leukemia = test system: K-562 leukemia
MALME-3M melanoma = test system: MALME-3M melanoma
SF-295 CNS = test system: SF-295 CNS

Measured: growth

Cc1cc(C)nc(NC(N)=NCCc2ccccc2)n1
inactive: NCI-H23 lung 50.4% | NCI-H226 lung 52.6% | NCI-H322M lung 52.1% | HOP-62 NSCLC 52.4% | NCI-H460 lung 23.9% | HOP-92 NSCLC 39.2% | NCI-H522 lung 29.9% | A549/ATCC NSCLC 33.1% | 786-0 renal 50.1% | COLO 205 colon 40.1% | DU-145 prostate 42.6% | MDA-MB-231 breast 51.6% | RXF 393 renal 51.4% | SF-268 CNS 39.5% | SF-539 CNS 36.7% | UACC-257 melanoma 30.2% | M14 melanoma 31.8%

Cc1ccc(-c2ccc(Nc3ccccc3)nn2)cc1S(N)(=O)=O
inactive: NCI-H23 lung 96.2% | NCI-H226 lung 99.2% | NCI-H322M lung 108% | HOP-62 NSCLC 107% | NCI-H460 lung 82.9% | HOP-92 NSCLC 98.9% | NCI-H522 lung 96.1% | A549/ATCC NSCLC 79.4% | 786-0 renal 103% | DU-145 prostate 85.2% | K-562 leukemia 21.3% | MALME-3M melanoma 73.5% | MDA-MB-231 breast 89.2% | RXF 393 renal 91.8% | SF-268 CNS 97.4% | SF-539 CNS 82.3% | UACC-257 melanoma 96.4% | M14 melanoma 83.2%

N#CCCCCCn1c2ccccc2c2c3[nH]c(=O)[nH]c(=O)c3c3c4ccccc4n(CCCCCC#N)c3c21
inactive: NCI-H23 lung 55.6% | NCI-H226 lung 65.8% | NCI-H322M lung 42.5% | HOP-62 NSCLC 15.8% | NCI-H460 lung 34.9% | HOP-92 NSCLC 19.2% | NCI-H522 lung 44.9% | A549/ATCC NSCLC 73.7% | COLO 205 colon 71.6% | DU-145 prostate 54.7% | MALME-3M melanoma 33.7% | RXF 393 renal 41.4% | SF-268 CNS 19.6% | SF-295 CNS 43.7% | M14 melanoma 66.8%
active: 786-0 renal 0.172% | MDA-MB-231 breast -7.94% | SF-539 CNS -0.187%

COc1cc(-c2cc(-c3nc4ccccc4[nH]3)[nH]n2)cc(OC)c1OC
inactive: NCI-H23 lung 41% | NCI-H226 lung 14.5% | NCI-H322M lung 39.5% | HOP-62 NSCLC 39.7% | NCI-H460 lung 35.5% | HOP-92 NSCLC 52.1% | NCI-H522 lung 37.2% | A549/ATCC NSCLC 53.6% | 786-0 renal 57.6% | DU-145 prostate 50.4% | MALME-3M melanoma 28% | MDA-MB-231 breast 66.2% | RXF 393 renal 49.2% | SF-268 CNS 72.5% | SF-539 CNS 74.8% | UACC-257 melanoma 44% | M14 melanoma 39.4%
active: K-562 leukemia 4.51%

C[C@H]1OC(=O)/C=C/[C@@H](O)[C@@H](O)CCCCCCCC[C@@H]1O
inactive: NCI-H23 lung 95.1% | NCI-H226 lung 89.3% | NCI-H322M lung 96.2% | HOP-62 NSCLC 82.9% | NCI-H460 lung 102% | HOP-92 NSCLC 82.8% | NCI-H522 lung 79.5% | A549/ATCC NSCLC 73.6% | 786-0 renal 97.5% | DU-145 prostate 107% | K-562 leukemia 91.6% | MALME-3M melanoma 98.1% | MDA-MB-231 breast 109% | RXF 393 renal 107% | SF-268 CNS 102% | SF-295 CNS 98.9% | SF-539 CNS 97.7% | UACC-257 melanoma 82.5% | M14 melanoma 96.3%

CCc1nnc(NC(=O)c2ccoc2COc2ccccc2)s1
inactive: NCI-H23 lung 57.9% | NCI-H226 lung 74.3% | NCI-H322M lung 86.9% | HOP-62 NSCLC 56.3% | NCI-H460 lung 27% | HOP-92 NSCLC 74.8% | NCI-H522 lung 38.6% | A549/ATCC NSCLC 62.1% | 786-0 renal 72.2% | DU-145 prostate 75.4% | K-562 leukemia 12.3% | MALME-3M melanoma 47.5% | MDA-MB-231 breast 55.9% | RXF 393 renal 54.2% | SF-268 CNS 66.7% | SF-295 CNS 36.1% | SF-539 CNS 43.5% | UACC-257 melanoma 76.9% | M14 melanoma 11.7%

COc1ccc(/C(=C\c2ccc3c(c2)OCO3)C(=O)Nc2nc3ccccc3s2)cc1OC
inactive: NCI-H23 lung 95.1% | NCI-H226 lung 86.9% | NCI-H322M lung 91.4% | HOP-62 NSCLC 94.2% | NCI-H460 lung 102% | HOP-92 NSCLC 91.4% | NCI-H522 lung 89.5% | A549/ATCC NSCLC 91.5% | 786-0 renal 83.7% | COLO 205 colon 110% | DU-145 prostate 105% | K-562 leukemia 83.9% | MDA-MB-231 breast 109% | RXF 393 renal 88.4% | SF-268 CNS 83.2% | SF-539 CNS 93.8% | UACC-257 melanoma 105% | M14 melanoma 92.7%

CC(C)=CCC[C@](C)(O)[C@H]1CC[C@]2(C)[C@@H]1CC[C@@H]1[C@@]3(C)C/C(=C/c4cccc([N+](=O)[O-])c4)C(=O)C(C)(C)[C@@H]3CC[C@]12C
inactive: NCI-H23 lung 74.9% | NCI-H226 lung 84.5% | NCI-H322M lung 103% | HOP-62 NSCLC 97.4% | NCI-H460 lung 87.2% | HOP-92 NSCLC 76.6% | NCI-H522 lung 90.5% | A549/ATCC NSCLC 71% | 786-0 renal 88% | DU-145 prostate 68.2% | K-562 leukemia 74% | MALME-3M melanoma 84.5% | MDA-MB-231 breast 88.9% | RXF 393 renal 90.1% | SF-268 CNS 93.2% | SF-295 CNS 103% | SF-539 CNS 96% | UACC-257 melanoma 97.9% | M14 melanoma 83%
